Bioassay records from PubChem.
An excerpt weighted towards active compounds, which were near 2.5% of everything screened.
aSyn yeast inh = inhibitors of alpha-synuclein toxicity in yeast; 0.14% of 370,000 active; Yeast expressing alpha-synuclein, growth rescue, BacTiter-Glo, 24 h; Potency, µM (series often up to 46.1 µM), for the others: top-dose growth rescue (activation), actives largely listed as activators; note: potency is the fitted concentration of half-maximal effect; % of control where 0% means no effect; nearly all actives have a fitted effect of over 65% in size
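Galactose-induced alpha-syn yeast (OD600=0.02, raffinose-pregrown) + pinned cpd, 24 hr, 30 deg C; growth by BacTiter-Glo luminescence. Growth restoration scores as activation.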
CCT chaperon mod = cytosolic chaperonin activity modulation; purified chaperonin ATPase assay, HTRF ADP detection, 30 min; activity change, % (test concentration not listed), hits read low; 0.3% of 360,000 active; in the data active = activity change below about -30%; note: % is set by controls: 0 for no effect and ±100 for the full control effect
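Nucleotide hydrolysis assay: TRiC at 20–40 nM final (set by batch activity) with 10 uM ATP, 30 min at 37 °C, in presence of 76 uM compound. Detection by competitive ADP HTRF, 30 min ambient.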
Anesthetic bind = binds horse apoferritin like a general anesthetic; apoferritin/1-aminoanthracene competitive binding, fluorescence; Potency, µM (series often up to 77.5 µM), for the others: top-dose activity change, negative = displacement, actives largely listed as inhibitors; P02791; AID 485281; 0.074% of 350,000 active; note: potency is the fitted concentration of half-maximal effect; % is set by controls: 0 for no effect and ±100 for the full control effect; nearly all actives have a fitted effect of over 20% in size
Target sequence (P02791 2-175 limits assumed): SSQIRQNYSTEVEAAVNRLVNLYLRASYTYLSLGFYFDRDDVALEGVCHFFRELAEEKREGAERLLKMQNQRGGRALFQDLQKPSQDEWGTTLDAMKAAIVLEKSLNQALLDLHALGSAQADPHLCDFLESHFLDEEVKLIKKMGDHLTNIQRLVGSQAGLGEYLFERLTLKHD
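10 uM apoferritin + 50% sat. 1-AMA, PBS; cpd 10 min RT; Ex380/Em535 endpoint; normalized to free probe vs complex; 4-param Hill fit; propofol titration as pos. ctrl.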
TDP43 rescue = inhibitors of TDP-43 toxicity in yeast | TDP-43 expressing yeast growth rescue, BacTiter-Glo, 24 h | AID 652104 | 1.8% of 410,000 active | Potency, µM (doses to about 46.1 µM), for inactives: at the top dose growth rescue (activation), hits mostly activators; note: potency is the fitted concentration of half-maximal effect; % of control where 0% means no effect; nearly all actives have a fitted effect of over 50% in size
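In this qHTS, compounds that restore growth of yeast expressing TDP-43 appear as activators. Cells (OD600=0.02, galactose medium, raffinose-pregrown) are incubated with compound 24 hr at 30 deg C and growth is quantified by BacTiter-Glo.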
pAkt inh = Akt phosphorylation inhibition | Neuro2A IGF-stimulated pAkt S473 HTRF, 20 min; hits give low values | activity change, % for hits at 50 µM | 0.32% of 360,000 active | AID 651550; in the data active = activity change below about -80%; inconclusive = mostly about -51% to -80%; note: % is set by controls: 0 for no effect and ±100 for the full control effect
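Neuro2A cells in DMEM with 0.5% FBS, overnight at 37 deg C, given compound at single 50 µM final, then IGF (6 nM final) for 20 min at 37 deg C. Lysed; phospho-Akt Ser473 by HTRF after 24 h, 665/615 ratio.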
Mito fusion yeast = blocks mitochondrial division or promotes mitochondrial fusion; 0.23% of 320,000 active; AID 485298; Potency, µM (highest dose often 46.1 µM), for inactives: top-dose growth rescue (activation), usual class: activators; S. cerevisiae fusion-defective mutant growth rescue, CellTiterGlo 48 h; note: potency is the fitted concentration of half-maximal effect; % of control where 0% means no effect; nearly all actives have a fitted effect of over 45% in size
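Luminescent cell viability in 1536-well qHTS format served as the measure of rescued growth in ts fusion-mutant S. cerevisiae cultured on non-fermentable YPEG for 48 hours at 37C.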
Numbers without * were called inactive; i = inactive; ? = inconclusive; · = not tested or not shown; [ ] = another dose, or the depositor's remark. Unless noted, calls come from the whole dose curve; as a rule, active = well fitted curve in the direction sought with a large enough effect; inconclusive = small, poorly fitted or top-dose-only effect, or another doubt; inactive = no such curve, though single readings can be large; an effect the other way counts as inactive or inconclusive.

SMILES | aSyn yeast inh | CCT chaperon mod | Anesthetic bind | TDP43 rescue | pAkt inh | Mito fusion yeast
O=C(Nc1ccccc1N1CCN(C(=O)c2ccc(Cl)cc2)CC1)c1cccc(F)c1 | -7% | -1 | -2% | ? | i | 4%
Cc1ccc2nc(-c3ccc(C)o3)c(Nc3ccc(Cl)cc3)n2c1 | -5% | · | · | · | · | ·
COc1ccc(C(=O)CSc2nc(-c3ccccn3)nc(C)c2Cl)cc1 | -11% | 0 | -1% | ? | i | -1%
O=C(NNc1cccc(Cl)n1)c1cccnc1Cl | -4% | 1 | 0% | -8% | i | -10%
CCc1cccc(NC(=S)N(CCN(C)C)C(C)c2ccncc2)c1 (centres undefined) | -5% | 0 | 3% | 9% | i | -4%
O=C1CC(C(=O)Nc2cccc3ccccc23)C2(CCCC2)O1 (centres undefined) | -5% | -1 | -13% | ? | i | 1%
Cc1ccc(NC(=O)c2cc3c([nH]c2=O)CC(C)(C)CC3=O)cc1 | -2% | · | · | · | · | ·
Cc1ccc(S(=O)(=O)c2nnn3c2nc(NCc2cccs2)c2sccc23)cc1C | · | · | -16% | 13% | · | ·
COc1ccccc1/C=N/OCC(=O)NCc1ccc2c(c1)OCO2 | -1% | -1 | ? | -5% | i | -4%
CCCCCCOC(=O)C1(O)CC2OC1(C)n1c3ccccc3c3c4c(c5c6ccccc6n2c5c31)C(=O)NC4 (centres undefined) | · | · | -1% | · | · | ·
COc1cc(NS(=O)(=O)c2ccc(NC(=O)COc3cccc(C)c3)cc2)nc(OC)n1 | 8% | -5 | -10% | 9% | i | 6%
O=C(NCCc1csc(-c2ccccc2)n1)c1c(F)cccc1Cl | 0% | 1 | -17% | 13µM* | i | 12%
S=C(c1ccc(-c2cc(Cl)ccc2Cl)o1)N1CCOCC1 | -13% | 0 | -10% | 13µM* | i | 8%
COc1ccc(-c2nc(SCc3ccccc3)n(S(C)(=O)=O)n2)cc1 | · | 2 | -16% | 2.8µM* | · | 1%
O=C(CSc1nc2ccccc2o1)Nc1ccccc1N1CCOCC1 | 16% | 0 | ? | 14% | i | 5%
CCOC(=O)CSC1=NC(=O)/C(=C\c2ccc(OC(C)=O)cc2)S1 | -9% | -1 | -19% | -22% | i | -8%
O=C(CSc1ncccn1)N1CCc2ccccc2C1 | -4% | 1 | -14% | 10% | i | -1%
COC(=O)c1cc(Cl)cc2c(C)c(C3(O)CCCCC3)[nH]c12 | ? | -1 | -11% | 35µM* | i | 0%
O=C(CN1CCN(c2ccccc2)CC1)Nc1c(C(=O)C2CC2)oc2ccccc12 | -12% | -1 | -4% | 19% | i | -9%
CCn1c(Cc2ccccc2)nnc1SCC(=O)N1CCCCC1 | 4% | 1 | -2% | 11% | -106%* | -1%
COc1cccc(NC(=O)CN(C)CC(=O)Nc2ccc(Cl)cc2[N+](=O)[O-])c1 | 7% | 0 | ? | 18µM* | i | -4%
Cc1ccc(NC(=S)NC(=O)C2CCCC2)c(Br)c1 | 1%[1.84 µM] | -1 | · | 14µM* | i | ·
COc1c(-c2ccc(O)c(O)c2)oc2cc(O)cc(O)c2c1=O | 2% | 1 | -7% | 7% | i | 0.63µM*
O=C(NC1CCCCCC1)C1CCN(C(=O)N2CCOc3ccccc32)CC1 | · | · | -14% | 21% | · | ·
Cc1cc(S(=O)(=O)c2ccc(Cl)cc2)nc(S(=O)(=O)c2ccc(Cl)cc2)c1C#N | -73% | 0 | · | 3.5µM* | i | ·
SMILES | aSyn yeast inh | CCT chaperon mod | Anesthetic bind | TDP43 rescue | pAkt inh | Mito fusion yeast
CCCCNC(=O)Cn1c(SCc2ccccc2C)nc2ccncc21 | -7% | · | · | · | · | ·
O=C(c1ccco1)N1CCC(c2nc(-c3ccc(F)cc3)no2)CC1 | 2% | -35* | -15% | -7% | i | 7%
O=C(COC(=O)/C=C/c1ccc(Cl)cc1Cl)NCC1CCCO1 (centres undefined) | 5%[1.84 µM] | 1 | · | 20µM* | i | ·
O=C1[C@H]2[C@H](C=CC[C@H]2C(=O)N2CCN(c3ccccc3)CC2)CCN1Cc1ccccc1 | ? | -2 | · | 28µM* | i | ·
O=C(ON=C1CCN(S(=O)(=O)c2ccccc2)CC1)c1ccccc1 | 1% | 1 | ? | 20µM* | i | 2%
CCOC(=O)c1ccccc1NC(=O)c1sc2nc3n(c(=O)c2c1C)CCCC3 | · | · | 475% | 3% | · | ·
COc1ccc(OC)c(CCNC(=O)c2nn(C)c3c2CSc2ccccc2-3)c1 | · | · | 5% | 22µM* | · | ·
CCS(=O)(=O)NCCc1sc2nc(-c3ccc(OC)cc3)nn2c1C | · | · | -9% | 40% | · | ·
Cc1cc(Cl)nc2nc(Cl)ccc12 | -4% | · | · | · | · | ·
O=C(Cn1cc(SCc2ccc(C(F)(F)F)cc2)c2ccccc21)N1CCCC1 | · | · | -4% | 35µM* | · | ·
Cc1ccc(NC(=O)C2CCCN(c3cnccn3)C2)cc1Cl (centres undefined) | · | · | -9% | 22µM* | · | ·
Cc1cc(-c2c(C)[nH]n(-c3ccc(Cl)cc3)c2=O)n[nH]1 | ? | -3 | 5% | 22µM* | i | 0%
COc1ccccc1/C=C/c1ccnc2ccccc12 | 6% | · | · | · | · | ·
COC(=O)C1=C(C)N(Cc2ccccc2)[C@]23O[C@](C(=O)OC)(C(=O)N2C1c1ccccc1)C1CCOC(=O)C13 (some centres undefined) | · | · | 0%[15.3 µM] | · | · | ·
COc1ccc2c(c1)CC/C2=N\OC(=O)c1ccccc1OC | -57% | -1 | -23% | ? | i | 35µM*
Cc1ccc2nc(N3CCC(C(=O)O)CC3)nc(-c3ccccc3)c2c1 | 12% | 0 | 227% | 22µM* | i | 7%
C[C@@H]1NC(=O)[C@@]2(C)[C@@H](c3ccccc3)[C@H]3COc4ccc(Cl)cc4[C@@H]3N2C1=O | -3% | 0 | · | 21% | i | -8%
CCCN(C(=O)c1ccco1)c1nnc(-c2ccccc2C)s1 | -18% | 2 | -23% | 13µM* | i | 26%
COc1cc(NC(=O)Cn2c(=O)ccc3cc(S(=O)(=O)N4CCCC4)ccc32)cc(OC)c1 | -8% | · | 8% | 16% | · | ·
Cc1ccccc1NC1=C(Cl)C(=O)OC1OC(=O)c1ccco1 (centres undefined) | 3% | 0 | -20% | -10% | i | -3%
COc1ccccc1N1CCN(C(=O)C2c3ccccc3Oc3ccccc32)CC1 | 20µM* | -3 | 0% | ? | i | 20%
N/C(=N\OC(=O)c1ccc(Cl)cc1Cl)c1cccnc1 | 4% | 1 | -13% | 13µM* | i | -12%
Cc1ccc(Oc2ncnc(N)c2[N+](=O)[O-])cc1C | 6% | 1 | -19% | 11µM* | i | -4%
COc1ccc2nc(N(Cc3cccnc3)C(=O)Cc3ccccc3)sc2c1 | · | · | 58% | 32µM* | · | ·
Clc1ccc(Sc2cc(Cl)c(-c3ccccc3)nn2)cc1 | -19% | 2 | -14% | 7.9µM* | i | 18%
